# TRHR enhancer – allosteric enhancers of human TRH receptor. P34981. TRHR cells, fluo-8 calcium fluorescence, EC20 TRH enhancement. enhancement, % at 2 µM. 360,000 tested, 0.66% active; in the data active = enhancement above about 30%; also: 0% is about no effect
#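 Enhancer read-out: after compound pinning and an initial kinetic agonist-mode read, an EC20 of TRH (10 nM final) was injected and fluo-8 calcium signal (Ex 480/Em 530) followed at 1 s/cycle for 100 cycles in TRHR-expressing cells.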
# D1 agonist – human D1 receptor agonism; P21728; HEK293 T-REx D1 cells, calcium flux, agonist mode; activation, % at 2 µM; 360,000 tested, 1% active; also: 0% is about no effect
# Target sequence (P21728 whole entry, looked up): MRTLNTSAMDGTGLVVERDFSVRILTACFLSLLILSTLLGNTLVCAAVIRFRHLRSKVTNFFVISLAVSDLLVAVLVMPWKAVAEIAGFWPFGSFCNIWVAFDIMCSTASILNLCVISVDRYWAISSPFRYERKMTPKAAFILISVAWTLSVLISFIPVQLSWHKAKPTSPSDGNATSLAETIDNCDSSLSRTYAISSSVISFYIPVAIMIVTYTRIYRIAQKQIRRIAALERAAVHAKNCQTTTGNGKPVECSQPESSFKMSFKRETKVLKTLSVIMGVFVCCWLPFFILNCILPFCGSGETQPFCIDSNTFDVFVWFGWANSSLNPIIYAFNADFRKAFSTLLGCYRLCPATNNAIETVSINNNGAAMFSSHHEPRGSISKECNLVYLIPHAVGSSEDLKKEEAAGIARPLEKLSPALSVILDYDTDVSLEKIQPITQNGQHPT
#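 Inducible HEK293 T-REx D1 cells, force-coupled to calcium signalling, were plated at 4000 cells/well with tetracycline and held overnight at 30 C. After no-wash calcium dye loading, compound-evoked calcium rise over 180 s flagged agonists.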
# D1 potentiator – human D1 dopamine receptor positive modulation | P21728 | HEK293 TREx D1 cells, calcium flux, dopamine EC20 potentiation | potentiation, % at 10 µM | 360,000 tested, 0.036% active | AID 504651; in the data active = potentiation above about 30%; also: 0% is about no effect
# D1 antagonist – human D1 dopamine receptor antagonism; P21728; HEK293 TREx D1 cells, calcium flux, dopamine EC80; stronger effect = lower value; activity change, negative = inhibition, % at 10 µM; 360,000 tested, 3.2% active; in the data active = activity change below about -30%; also: % is scaled to controls: 0 for no effect and ±100 for the full control effect
#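 Tetracycline-induced HEK293 Trex D1 cells, force-coupled to calcium, dye-loaded; compounds added and read 180 s, then EC80 dopamine added and calcium flux tracked kinetically another 180 s.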
# TRHR ag – activates the human TRH receptor. 360,000 tested, 0.18% active. P34981. TRHR cells, calcium flux fluo-8, FDSS agonist mode. activation, % at 2 µM; also: 0% is about no effect
#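 TRHR-expressing cells, plated overnight in medium with 10% serum, were loaded with fluo-8 calcium dye at room temperature. After a 10 s baseline, library compound was pin-added and calcium release was recorded kinetically (ex 480/em 530) as agonist response.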
# * marks the source's active call; other numbers are inactive results; . = not tested or not shown; ! = not active in a repeat. Hits are enriched below; roughly 4.7% of the tested compounds scored in any of these assays. Rule as the data show it, unless noted: active = activation above about 30%; inactive = the rest.
SMILES,TRHR enhancer,D1 agonist,D1 potentiator,D1 antagonist,TRHR ag
CC(C)(C)C(=O)OCc1cc(=O)n2nc(C3CC3)sc2n1,3,0,2,10,1
CCCC(C(=O)NCc1cccc(Cl)c1)N1Cc2ccccc2C1=O (stereo not given),-2,-1,3,7,0
O=C(Nc1c2c(nn1-c1ccc(F)cc1)CS(=O)C2)c1ccc2c(c1)OCO2 (stereo not given),0,2,-5,14,0
CCOc1ccccc1CN1CCc2nc(Nc3ccc4c(c3)OCCO4)ncc2C1,6,-1,0,4,1
O=S(=O)(c1ccc2c(c1)OCCO2)N1CCN(S(=O)(=O)c2cccs2)CC1,5,0,-2,-2,0
Cc1cc(C)cc(-n2cnc3cc(C(=O)NCCc4ccccc4)ccc32)c1,9,2,-2,3,0
O=C(Nc1ncc(Cc2ccc(SC(F)F)cc2)s1)c1ccc(OC(F)F)cc1,-4,35*,-7,-16,3
Cc1cc(NC(=O)c2c(Cl)cccc2Cl)no1,30*,3,-5,14,-1
Cc1ccc(-c2nnc(SCC(=O)N3CCc4ccccc43)o2)cc1,0,2,-3,-7,0
Cc1ccc(OCCOCCn2ccnc2)c(Br)c1,16,31*,-8,-55*,-1
OCC1CCCN(c2nc(CN3CCCCC3)nc3scc(-c4ccccc4)c23)C1 (stereo not given),4,3,-2,-10,0
Cc1cc(=O)oc2ccc(OCC(=O)N(Cc3ccc(F)cc3)Cc3ccco3)cc12,-5,17,-6,-42*,0
CC(=O)Oc1ccc(C(=O)Cc2ccc3ccccc3n2)c(O)c1C,3,32*,-2,0,10
CCOC(=O)CC1=C(C#N)C(c2cccnc2)C(C(=O)OCC)=C(N)O1 (stereo not given),1,3,0,1,0
O=C(COc1ccc(Cl)cc1)OCC(=O)N1CCCCCC1,-2,1,7,-34*,0
NC(=O)OCC(COC(N)=O)c1ccccc1,-5,1,4,-39*,-2
OC(CN1CCCCC1)Cn1c2ccc(Cl)cc2c2cc(Cl)ccc21 (stereo not given),7,35*,-4,13,5
CCc1ccc(CNC(=O)c2cc3n(n2)CCCN(Cc2ccccc2)C3=O)cc1,2,66*,-3,-47*,0
O=C(c1cc2c(=O)n3ccccc3nc2s1)N1CCN(Cc2ccc3c(c2)OCO3)CC1,-3,0,-1,-31*,0
COc1ccc(C(=O)NCCNc2ccc([N+](=O)[O-])cc2)cc1,0,-3,-4,.,-2
Cc1cc(OCc2cc(C(=O)N3CCN(C)C(=O)[C@@H]3C)no2)cc(C)c1Cl,4,23,-7,-31*,0
COc1ccc(CNc2nc(-c3ccco3)nn2C(=O)CC(C)C)cc1,5,14,0,31,-1
CC(=O)Nc1ccc(N/C(N)=N/c2nc(C)cc(C)n2)cc1,-12,1,-5,-1,0
CCCn1c2ccccc2c2cnn(CC(=O)NCCc3cc(OC)ccc3OC)c(=O)c21,-7,2,1,8,-1
COCCOC(=O)c1c(C)oc2ccc(NS(=O)(=O)c3ccc(C)cc3)cc12,3,11,2,-8,0
SMILES,TRHR enhancer,D1 agonist,D1 potentiator,D1 antagonist,TRHR ag
COc1ccc(C(=O)Nc2ccc(C(=O)N3CCOCC3)cc2)cc1OC,32*,3,13,-1,0
COC(=O)c1sc(S(=O)(=O)N2CCN(c3ccc(OC)cc3)CC2)c(C(=O)OC)c1C,-1,3,0,-40*!,-2
Oc1ccc(C[C@H]2CNCCN2CCCCC2CCCCC2)cc1,6,33*,-2,10,1
Cc1ccc2c(c1)c1c(c(=O)n(-c3ccccc3C)c(=O)n1Cc1cccc(F)c1)n2C,7,2,-3,-2,-1
CCCCCCOc1ccc(N2C(=O)CC(SCCN)C2=O)cc1 (stereo not given),6,64*,-8,-16,1
Cc1ccc(NC(=O)CCCCCN2C(=O)c3ccccc3C2=O)nc1,2,1,-9,-32*,0
Cc1nc2c(-c3ccc(F)cc3)c(C)nn2c(C)c1CCC(=O)NCc1ccc(F)cc1,5,0,-6,-26,0

# Bioassay records (PubChem)
